Measured values: PubChem BioAssay (NCI)
The panel holds about 83,000 compounds, 20% with a hit somewhere; the sample as a whole holds those more often.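 Growth was measured after 48 h exposure to one concentration of compound in 96-well plates. Values under 10 count as active.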 The source made the active and inactive calls.

Tests used:
Assay in all cases: NCI-60 one-dose screen, 48 h (100 = growth as untreated, 0 = no growth, -100 = all killed)
Details in all cases: 10 µM unless noted
HCT-15 colon = test system: HCT-15 colon
HT29 colon = test system: HT29 colon
SNB-75 CNS = test system: SNB-75 CNS
SNB-19 CNS = test system: SNB-19 CNS
U251 CNS = test system: U251 CNS
PC-3 prostate = test system: PC-3 prostate
SK-MEL-5 melanoma = test system: SK-MEL-5 melanoma
UACC-62 melanoma = test system: UACC-62 melanoma
LOX IMVI melanoma = test system: LOX IMVI melanoma
SK-MEL-28 melanoma = test system: SK-MEL-28 melanoma
SK-MEL-2 melanoma = test system: SK-MEL-2 melanoma
EKVX NSCLC = test system: EKVX NSCLC
SN12C renal = test system: SN12C renal
UO-31 renal = test system: UO-31 renal
TK-10 renal = test system: TK-10 renal
ACHN renal = test system: ACHN renal
CAKI-1 renal = test system: CAKI-1 renal
A498 renal = test system: A498 renal
CCRF-CEM leukemia = test system: CCRF-CEM leukemia
MOLT-4 leukemia = test system: MOLT-4 leukemia

Measured: growth

CN(C)CCn1c(=O)c2ccccc2n2nc3ccccc3c12
inactive: HCT-15 colon 84.1% | HT29 colon 78.9% | SNB-75 CNS 93.5% | SNB-19 CNS 78.1% | U251 CNS 88.8% | PC-3 prostate 99.3% | SK-MEL-5 melanoma 87.2% | UACC-62 melanoma 72.7% | LOX IMVI melanoma 56.4% | SK-MEL-28 melanoma 116% | SK-MEL-2 melanoma 128% | EKVX NSCLC 94.1% | SN12C renal 69.9% | UO-31 renal 52.9% | TK-10 renal 97.9% | ACHN renal 46.6% | CAKI-1 renal 77.6% | CCRF-CEM leukemia 81.8% | MOLT-4 leukemia 29.9%
active: A498 renal 9.6%

C[C@@H]1CN(c2cnc(C(=O)Nc3cc(F)cc4cccnc34)cn2)C[C@H](C)N1
inactive: HCT-15 colon 35.7% | HT29 colon 35.5% | SNB-75 CNS 69% | SNB-19 CNS 92.4% | U251 CNS 76.6% | PC-3 prostate 21.2% | SK-MEL-5 melanoma 102% | UACC-62 melanoma 94.3% | LOX IMVI melanoma 72.7% | SK-MEL-28 melanoma 94% | SK-MEL-2 melanoma 105% | EKVX NSCLC 77% | SN12C renal 83.2% | UO-31 renal 44.1% | TK-10 renal 72.2% | ACHN renal 32.3% | CAKI-1 renal 66.2% | A498 renal 67.4% | CCRF-CEM leukemia 26.9% | MOLT-4 leukemia 33%

Cc1cccc(NC(=O)N/C(N)=N/c2nc3ccccc3s2)c1
inactive: HCT-15 colon 23% | HT29 colon 11.3% | SNB-19 CNS 42.3% | U251 CNS 28.9% | PC-3 prostate 34.2% | SK-MEL-5 melanoma 23.7% | UACC-62 melanoma 33.5% | LOX IMVI melanoma 34.4% | SK-MEL-28 melanoma 63% | SK-MEL-2 melanoma 33% | EKVX NSCLC 49.6% | SN12C renal 43.9% | UO-31 renal 38.6% | TK-10 renal 59% | ACHN renal 38.7% | CAKI-1 renal 25% | CCRF-CEM leukemia 21.4% | MOLT-4 leukemia 35.7%
active: SNB-75 CNS 4.63% | A498 renal -3.86%

COc1ccc(C(c2cc(OC)c(OC)c(OC)c2)N2CCCCC2)cc1 (stereo not given)
inactive: HCT-15 colon 20.6% | SNB-75 CNS 26.6% | SNB-19 CNS 30.4% | U251 CNS 26.1% | PC-3 prostate 25.1% | SK-MEL-5 melanoma 29.5% | UACC-62 melanoma 18.2% | LOX IMVI melanoma 36.3% | SK-MEL-28 melanoma 47.2% | SK-MEL-2 melanoma 22% | EKVX NSCLC 59.1% | SN12C renal 54.3% | UO-31 renal 48.8% | TK-10 renal 57.6% | ACHN renal 50.9% | CAKI-1 renal 29.2% | CCRF-CEM leukemia 29.9% | MOLT-4 leukemia 31.5%
active: HT29 colon 7.93% | A498 renal 7.32%

CN(C)C1CN(C(=O)c2cc(-c3ccc4ncnc(N5CCc6cc(F)c(Cl)cc65)c4c3)cnc2N)C1
active: HCT-15 colon 7.17% | SNB-75 CNS -27% | PC-3 prostate 7.13% | SK-MEL-5 melanoma -20.8% | UACC-62 melanoma -19.7% | LOX IMVI melanoma 7.5% | SK-MEL-28 melanoma 8.13% | SK-MEL-2 melanoma -11.5% | UO-31 renal 7.34% | TK-10 renal 5.66% | CAKI-1 renal 0.593% | A498 renal -78.2% | MOLT-4 leukemia 4.86%
inactive: HT29 colon 14.8% | SNB-19 CNS 23.5% | U251 CNS 25% | EKVX NSCLC 10.1% | SN12C renal 11.1% | ACHN renal 10.8% | CCRF-CEM leukemia 15.7%

Cc1ccc(C2CC(c3cccc(Nc4ccncc4)c3)=Nc3c(N)nc(N)nc3N2)cc1 (stereo not given)
inactive: HCT-15 colon 40.4% | HT29 colon 21.7% | SNB-75 CNS 70% | SNB-19 CNS 70.5% | U251 CNS 42.4% | PC-3 prostate 43.8% | SK-MEL-5 melanoma 65.3% | UACC-62 melanoma 78.4% | LOX IMVI melanoma 25.7% | SK-MEL-28 melanoma 93.2% | SK-MEL-2 melanoma 71.1% | EKVX NSCLC 60.2% | SN12C renal 61.2% | UO-31 renal 75.3% | TK-10 renal 99.8% | ACHN renal 56.1% | CAKI-1 renal 72.3% | A498 renal 86% | CCRF-CEM leukemia 33.9% | MOLT-4 leukemia 33.4%

COc1ccc(N=C2NN=C(c3c[nH]c4ccccc34)CS2)cc1OC
inactive: HCT-15 colon 43.3% | HT29 colon 25.3% | SNB-75 CNS 42.2% | SNB-19 CNS 51.8% | U251 CNS 44.8% | SK-MEL-5 melanoma 51.9% | UACC-62 melanoma 35.6% | LOX IMVI melanoma 45.1% | SK-MEL-28 melanoma 63.7% | SK-MEL-2 melanoma 19.1% | EKVX NSCLC 63.3% | SN12C renal 70.7% | UO-31 renal 35.9% | TK-10 renal 96% | ACHN renal 62.8% | CAKI-1 renal 63.8% | A498 renal 62.5% | CCRF-CEM leukemia 39.5% | MOLT-4 leukemia 39.9%
active: PC-3 prostate -41.3%

CCOC(=O)c1cnn(CC(C)O)c1NC(=O)NCc1ccccc1C(F)(F)F (stereo not given)
inactive: HCT-15 colon 101% | HT29 colon 82.1% | SNB-75 CNS 93.6% | SNB-19 CNS 103% | U251 CNS 101% | PC-3 prostate 107% | SK-MEL-5 melanoma 102% | UACC-62 melanoma 91.8% | LOX IMVI melanoma 100% | SK-MEL-28 melanoma 103% | SK-MEL-2 melanoma 76.6% | EKVX NSCLC 98.1% | SN12C renal 99% | UO-31 renal 87.1% | TK-10 renal 80.9% | ACHN renal 98.3% | CAKI-1 renal 86.4% | A498 renal 108% | CCRF-CEM leukemia 114% | MOLT-4 leukemia 76%

COc1cc(-c2ccc[nH]2)[nH]c1/C=C1\N=C(C)C(CC(=O)OCC(C)(C)C)=C1C
active: HCT-15 colon -78% | HT29 colon -59.9% | SNB-75 CNS -23.8% | SNB-19 CNS -33.3% | U251 CNS -95.6% | PC-3 prostate -88.3% | SK-MEL-5 melanoma -95.7% | UACC-62 melanoma -82.6% | LOX IMVI melanoma -88.3% | SK-MEL-28 melanoma -78.2% | SK-MEL-2 melanoma -60.4% | EKVX NSCLC -69.3% | SN12C renal -75% | UO-31 renal -86.5% | TK-10 renal -89.9% | ACHN renal -83.2% | CAKI-1 renal -78.8% | A498 renal -89.9% | CCRF-CEM leukemia -16.5% | MOLT-4 leukemia -37%

COc1cc2c3c(c4c5ccccc5[nH]c4c2c(OC)c1OC)C(=O)N(CCN1CCCCC1)C3=O
inactive: SNB-75 CNS 63.5% | SNB-19 CNS 30.1% | PC-3 prostate 31.3% | SK-MEL-5 melanoma 31.7% | UACC-62 melanoma 48.4% | SK-MEL-28 melanoma 52.2% | SK-MEL-2 melanoma 49.4% | EKVX NSCLC 35.1% | SN12C renal 12.6% | UO-31 renal 16.1% | A498 renal 42.4% | MOLT-4 leukemia 12.9%
active: HCT-15 colon -87.2% | HT29 colon -39.6% | U251 CNS -60.3% | LOX IMVI melanoma -92% | TK-10 renal -76.6% | ACHN renal -40.4% | CAKI-1 renal -49% | CCRF-CEM leukemia 3.38%

COc1cccc(-c2cn3nc(-c4cn(C)c5ccccc45)sc3n2)c1
inactive: HCT-15 colon 73.7% | HT29 colon 91.1% | SNB-75 CNS 83.1% | SNB-19 CNS 91.7% | U251 CNS 97.7% | PC-3 prostate 94.7% | SK-MEL-5 melanoma 84.2% | UACC-62 melanoma 77.9% | LOX IMVI melanoma 97.6% | SK-MEL-28 melanoma 95.1% | SK-MEL-2 melanoma 102% | EKVX NSCLC 85.9% | SN12C renal 92% | UO-31 renal 71.7% | TK-10 renal 105% | ACHN renal 104% | CAKI-1 renal 82.6% | A498 renal 87.5% | CCRF-CEM leukemia 92% | MOLT-4 leukemia 87.5%

Nc1nc(N)c2c(n1)NC(c1cccc(Nc3ccnc4cc(C(F)(F)F)ccc34)c1)CC(c1ccc3c(c1)OCO3)=N2 (stereo not given)
inactive: HCT-15 colon 37.4% | HT29 colon 23.8% | SNB-75 CNS 78.7% | SNB-19 CNS 76.5% | U251 CNS 56.4% | PC-3 prostate 48.5% | SK-MEL-5 melanoma 66.4% | UACC-62 melanoma 90.6% | LOX IMVI melanoma 65.7% | SK-MEL-28 melanoma 96.3% | SK-MEL-2 melanoma 61.6% | EKVX NSCLC 76.7% | SN12C renal 81.6% | UO-31 renal 69.2% | TK-10 renal 90.1% | ACHN renal 102% | CAKI-1 renal 59.6% | A498 renal 87.9% | CCRF-CEM leukemia 50.9% | MOLT-4 leukemia 29%

COC(=O)/C(CCC=C(C)C)=C1\[C@@H](OC(C)=O)C[C@@]2(C)[C@H]1C/C(=N/O)[C@H]1[C@@]3(C)CC/C(=N\O)[C@@H](C)[C@@H]3CC[C@@]12C
inactive: HCT-15 colon 88.4% | HT29 colon 107% | SNB-75 CNS 86.9% | SNB-19 CNS 88.9% | U251 CNS 91.5% | PC-3 prostate 70.9% | SK-MEL-5 melanoma 98.9% | UACC-62 melanoma 93.7% | LOX IMVI melanoma 78.1% | SK-MEL-28 melanoma 111% | SK-MEL-2 melanoma 96.7% | EKVX NSCLC 100% | SN12C renal 95.1% | UO-31 renal 77.5% | TK-10 renal 119% | ACHN renal 102% | CAKI-1 renal 76.1% | A498 renal 111% | CCRF-CEM leukemia 87.3% | MOLT-4 leukemia 72.1%

Cc1cc(NCCCNc2ccnc3cc(Cl)ccc23)nc(Nc2ccc(C(=O)N3CCCCC3)cc2)n1
inactive: SNB-75 CNS 26.7% | SNB-19 CNS 25.6% | PC-3 prostate 50.5% | SK-MEL-2 melanoma 75.7% | EKVX NSCLC 48.4% | SN12C renal 36.6% | UO-31 renal 57.6% | ACHN renal 43.2% | CAKI-1 renal 76.2% | A498 renal 66.9% | CCRF-CEM leukemia 14.4% | MOLT-4 leukemia 20.7%
active: HCT-15 colon 0.549% | HT29 colon -5.41% | U251 CNS -8.28% | SK-MEL-5 melanoma -98.5% | UACC-62 melanoma -71.2% | LOX IMVI melanoma -77.1% | SK-MEL-28 melanoma -71.2% | TK-10 renal 5.49%

C#COc1cccc(Nc2ncnc3cc(NC(=O)[C@H](C)Cl)ccc23)c1
active: HCT-15 colon 9.91% [6.25 µM] | HT29 colon 1.38% [6.25 µM] | SNB-75 CNS 3.55% [6.25 µM] | U251 CNS 3.14% [6.25 µM] | SK-MEL-5 melanoma 9.1% [6.25 µM] | LOX IMVI melanoma 5.47% [6.25 µM] | SK-MEL-2 melanoma 9.63% [6.25 µM] | TK-10 renal 9.65% [6.25 µM] | A498 renal 2.08% [6.25 µM]
inactive: SNB-19 CNS 19.3% [6.25 µM] | PC-3 prostate 95.3% [6.25 µM] | UACC-62 melanoma 22.1% [6.25 µM] | SK-MEL-28 melanoma 29.4% [6.25 µM] | EKVX NSCLC 20.3% [6.25 µM] | SN12C renal 10.6% [6.25 µM] | UO-31 renal 27.1% [6.25 µM] | ACHN renal 17.1% [6.25 µM] | CAKI-1 renal 26.2% [6.25 µM] | CCRF-CEM leukemia 102% [6.25 µM] | MOLT-4 leukemia 98.6% [6.25 µM]
